Data reported in PubChem BioAssay (NCI).
About 83,000 compounds went through this panel and 20% of them were active in at least one assay; those are over-represented in the sample as a whole.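 The endpoint reported here, percent growth, reads 100 for growth as untreated, 0 for no net growth and -100 for all cells dead.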 Values without a mark were called inactive. The source made the active and inactive calls. How the source made its calls: active means growth percent below 10; inactive means the rest.

Columns and labels:
Experiment in all cases: NCI-60 one-dose screen, 48 h (100 = growth as untreated, 0 = no growth, -100 = all killed)
NCI-H23 lung = conditions: 10 µM unless noted
NCI-H226 lung = conditions: 10 µM unless noted
NCI-H322M lung = conditions: 10 µM unless noted
HOP-62 NSCLC = conditions: 10 µM unless noted
NCI-H460 lung = conditions: 10 µM unless noted
HOP-92 NSCLC = conditions: 10 µM unless noted
NCI-H522 lung = conditions: 10 µM unless noted
A549/ATCC NSCLC = conditions: 10 µM unless noted
786-0 renal = conditions: 10 µM unless noted
COLO 205 colon = conditions: 10 µM unless noted
DU-145 prostate = conditions: 10 µM unless noted
K-562 leukemia = conditions: 10 µM unless noted
MALME-3M melanoma = conditions: 10 µM unless noted
MDA-MB-231 breast = conditions: 10 µM unless noted
RXF 393 renal = conditions: 10 µM unless noted
SF-268 CNS = conditions: 10 µM unless noted
SF-295 CNS = conditions: 10 µM unless noted
SF-539 CNS = conditions: 10 µM unless noted
UACC-257 melanoma = conditions: 10 µM
M14 melanoma = conditions: 10 µM unless noted

Structure (SMILES) | growth (NCI-H23 lung) [%] | growth (NCI-H226 lung) | growth (NCI-H322M lung) [%] | growth (HOP-62 NSCLC) [%] | growth (NCI-H460 lung) | growth (HOP-92 NSCLC) | growth (NCI-H522 lung) | growth (A549/ATCC NSCLC) | growth (786-0 renal) [%] | growth (COLO 205 colon) | growth (DU-145 prostate) [%] | growth (K-562 leukemia) | growth (MALME-3M melanoma) | growth (MDA-MB-231 breast) | growth (RXF 393 renal) | growth (SF-268 CNS) [%] | growth (SF-295 CNS) | growth (SF-539 CNS) | growth (UACC-257 melanoma) | growth (M14 melanoma)
Cc1ccc(/C=C/CC(=O)Nc2ccc(C(=O)Nc3ccc(F)cc3N)cc2)cn1 | 68.6 | 68.6% | 74.4 | 59.1 | 72.1% | 22.6% | 30.4% | 69.2% | 75.6 | 49.4% | 54.3 | 34% | 41.4% | 69.3% | 74.5% | 60.4 | 69.7% | 55.9% | 52.4% | 56.7%
COc1ccc(NC2=C(Cl)C(=O)C(C)=C(C)C2=O)cc1 | 83.7 | 99% | 100 | 95.6 | 97.3% | -2.54% (active) | 85.6% | 98.3% | 113 | 109% | 106 | 5.78% (active) | 99.8% | -15.1% (active) | 100% | 96 | 100% | 103% | 85.5% | 95.5%
O=c1[nH]c(CCl)nc2c1cnn2-c1ccccc1 | 101 | 110% | 101 | 125 | 101% | 101% | 103% | 98.6% | 77.9 | 114% | 98.6 | 87.5% | 110% | 101% | 94.1% | 99.9 | 110% | 97.1% | 96.2% | 95.7%
CCc1ccc(NC(=O)N[C@@H](Cc2cccc(F)c2)C(=O)N[C@@H]2C(=O)N3CCC[C@H]3C(=O)N3CCCC[C@H]3C(=O)N[C@@H](CO)C(=O)N3C[C@H](C)C[C@H]3C(=O)O[C@H]2C)c(F)c1 | 32.9 | -1.86% (active) | 51.1 | 37.8 | 14.4% | 2.76% (active) | 20.1% | 36.3% | 44.1 | -50.4% (active) | 26.9 | 20.1% | 41.5% | 35.2% | -11.7% (active) | 30.6 | 15.8% | 39.8% | 16% | 21.4%
Oc1ccccc1-c1nnc(SCc2ccc(O)c3ncccc23)n1-c1ccccc1 | 17.4 | 9% (active) | 21.9 | 13.6 | 3.98% (active) | -4.85% (active) | -6.01% (active) | 9.34% (active) | 20.1 | 34.5% | 22.9 | 10.8% | 0.0457% (active) | 28.2% | -9.85% (active) | 14.9 | 1.17% (active) | 7.96% (active) | 1.58% (active) | -28.3% (active)
C=C(C)[C@@H]1CC[C@]2(C(=O)NCCCN(CCC#N)CCC#N)CC[C@]3(C)[C@H](CC[C@@H]4[C@@]5(C)CCC(=O)C(C)(C)[C@@H]5CC[C@]43C)[C@@H]12 | 93.6 | 94% | 103 | 97.9 | 101% | 102% | 91.6% | 97.3% | 101 | 109% | 109 | 88.4% | 102% | 99.4% | 92.9% | 99.2 | 97.1% | 99.7% | 105% | 101%
Cc1ccc(Cc2cnc(NC(=O)/C(C#N)=C/c3ccc(-c4ccc(Cl)cc4)o3)s2)cc1 | 91.3 | 117% | 84.9 | 101 | 83.8% | 66.9% | 96.9% | 103% | 99.9 | 93.8% | 84 | 88.7% | 98.8% | 97.4% | 61% | 95.3 | 102% | 98.4% | 100% | 95.9%
